Measurements: PubChem BioAssay (EPA / NIEHS)
Records with an inconclusive call do not appear. Activity calls are given as the source filed them. How the source made its calls, unless noted: active means hit-call score of the fitted dose curve at least 0.9, where 1 is the maximum; inactive means score below 0.9.

Key:
[1] = target: Paired box protein Pax-6 (Homo sapiens) (UniProt P26367); experiment: ATG_Pax6_CIS: Attagene CIS-FACTORIAL HepG2 Assay for human Paired Box 6 (PAX6) (AID 2282956); conditions: HepG2 CIS-FACTORIAL PAX6 reporter transcription, RNA readout; actives raise or lower the signal
Procedure, shortened: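 HepG2 cells transiently transfected with cis-promoter-driven multiplexed reporter units sensing endogenous transcription factor activity; 24 h chemical exposure. Reporter mRNA quantified by RT-PCR, 6-FAM labelling, HpaI digestion and capillary electrophoresis; bidirectional fit versus DMSO baseline.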

[2] = ATG_PXRE_CIS: Attagene CIS-FACTORIAL HepG2 Assay for human Pregnane X Receptor Element (PXRE) (AID 2282957); conditions: HepG2 Attagene CIS-FACTORIAL PXRE reporter, mRNA; actives raise or lower the signal
Procedure, shortened: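 Transiently transfected HepG2 cells were dosed and incubated for 24 h. RNA was then isolated, DNase-treated, reverse-transcribed and reporter sequences amplified. Labeled, HpaI-digested fragments were quantified by capillary electrophoresis against DMSO.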

[3] = ATG_Sox_CIS: Attagene CIS-FACTORIAL HepG2 Assay for human SRY-box transcription factor (SOX) (AID 2282960); conditions: HepG2 Attagene cis-factorial SOX reporter, mRNA; actives raise or lower the signal
Procedure, shortened: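 Gain- or loss-of-signal endpoint, fitted bidirectionally with DMSO as negative control. Based on reporter mRNA from transfected HepG2 cells harvested 24 h post-treatment and quantified via RT-PCR and capillary electrophoresis.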

[4] = target: Transcription factor Sp1 (Homo sapiens) (UniProt P08047); experiment: ATG_Sp1_CIS: Attagene CIS-FACTORIAL HepG2 Assay for human Specificity Protein 1 (Sp1) (AID 2282961); conditions: HepG2 Sp1 cis-reporter transcription, actives raise or lower the signal
Procedure, shortened: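 Endpoint reflects endogenous Sp1 transcriptional activity, not an exogenous fusion protein: HepG2 cells with transfected cis-regulated reporters, 24 h dosing, RT-PCR/capillary electrophoresis mRNA read-out, DMSO-normalised bidirectional fit.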

[5] = ATG_SREBP_CIS: Attagene CIS-FACTORIAL HepG2 Assay for human Sterol Regulatory Element Binding (SREBP) (AID 2282962); conditions: HepG2 Attagene cis-factorial SREBP reporter, mRNA; actives raise or lower the signal
Procedure, shortened: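 HepG2 cells transiently transfected with multiplexed cis-promoter reporter units sensing endogenous transcription factors; reporter mRNA measured 24 h after dosing by RT-PCR, 6-FAM labeling, HpaI digestion and capillary electrophoresis. Bidirectional fit versus DMSO.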

[6] = target: Signal transducer and activator of transcription 3 (Homo sapiens) (UniProt P40763); experiment: ATG_STAT3_CIS: Attagene CIS-FACTORIAL HepG2 Assay for human Signal Transducer and Activator of Transcription 3 (STAT3) (AID 2282963); conditions: HepG2, Attagene cis-factorial STAT3 reporter transcription; actives raise or lower the signal
Procedure, shortened: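 After a 24 h compound incubation, total RNA from MRTU-transfected HepG2 cells was converted to cDNA and reporter sequences PCR-amplified, labelled and profiled by capillary electrophoresis. Gain and loss of signal were referenced to DMSO.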

[7] = ATG_TA_CIS: Attagene CIS-FACTORIAL HepG2 Assay for human TA Basal Promoter (AID 2282964); conditions: HepG2 Attagene CIS-factorial TA basal promoter reporter; actives raise or lower the signal
Procedure, shortened: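 HepG2 cells transiently transfected with multiple reporter units under cis promoter elements, reporting endogenous transcription factor activity; this endpoint tracks the TA basal promoter as background control. Reporter mRNA after 24 h dosing measured by RT-PCR/capillary electrophoresis; bidirectional fits versus DMSO.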

[8] = ATG_TCF_b_cat_CIS: Attagene CIS-FACTORIAL HepG2 Assay for human T-Cell-Factor with beta-catenin (TCF/b-cat) (AID 2282965); conditions: HepG2 TCF/beta-catenin cis-reporter transcription, actives raise or lower the signal
Procedure, shortened: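 Endogenous transcription factor activity is captured through cis-promoter reporter constructs transiently introduced into human HepG2 liver cells. Induced reporter mRNA is measured after 24 h and fitted bidirectionally relative to DMSO.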

[9] = ATG_TAL_CIS: Attagene CIS-FACTORIAL HepG2 Assay for human TAL Basal Promoter (AID 2282966); conditions: HepG2 Attagene cis-factorial TAL promoter reporter; actives raise or lower the signal;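 further: background control endpoint measuring basal TAL promoter reporter mRNA not a specific factor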
Procedure, shortened: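 Readout: reporter mRNA, fluorescence by CE. System: HepG2, transient multi-reporter transfection, endogenous TF activity. Exposure: 24 h. Analysis: bidirectional, DMSO-normalized; background control.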

[10] = ATG_TGFb_CIS: Attagene CIS-FACTORIAL HepG2 Assay for human Transforming Growth Factor (TGF) (AID 2282967); conditions: HepG2 Attagene CIS TGFb reporter, mRNA transcription; actives raise or lower the signal
Procedure, shortened: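 HepG2 cells transiently transfected with cis-promoter-driven multiple reporter units measure endogenous TF activity; reporter mRNA quantified at 24 h by RT-PCR, FAM labeling, HpaI digestion and capillary electrophoresis. Bidirectional fit vs DMSO.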

[11] = ATG_VDRE_CIS: Attagene CIS-FACTORIAL HepG2 Assay for human Vitamin D Receptor Element (VDRE) (AID 2282968); conditions: HepG2 VDRE cis-reporter transcription, actives raise or lower the signal
Procedure, shortened: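 In transiently transfected HepG2 liver cells, gain or loss of reporter mRNA after 24 h exposure is scored relative to DMSO, using fluorescence detection by capillary electrophoresis of RT-PCR products.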

[12] = target: Steroid hormone receptor ERR1 (Homo sapiens) (UniProt P11474); experiment: ATG_ERRa_TRANS: Attagene TRANS-FACTORIAL HepG2 Assay for human Estrogen-Related Receptor alpha (ERRa) (AID 2282971; active means hit-call score of the fitted dose curve at least 0.9, where 1 is the maximum); conditions: HepG2 Attagene TRANS reporter, ERRa transactivation
Procedure, shortened: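 HepG2 cells were transiently transfected with multiple GAL4-UAS reporter units, then dosed with compound for 24 h. Total RNA was reverse-transcribed, reporter cDNA PCR-amplified and fluorescently labelled, and fragments resolved by capillary electrophoresis; induction was compared with DMSO.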

[13] = target: X-box-binding protein 1 (Homo sapiens) (UniProt P17861); experiment: ATG_Xbp1_CIS: Attagene CIS-FACTORIAL HepG2 Assay for human X-box Binding Protein 1 (XBP1) (AID 2282972); conditions: HepG2 XBP1 cis-element reporter, Attagene multiplex; actives raise or lower the signal
Procedure, shortened: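 HepG2 cells transiently transfected with multiple cis-element reporter units report endogenous TF activity; 24 h exposure, then reporter mRNA measured by RT-PCR, 6-FAM labelling, HpaI digestion and capillary electrophoresis. Bidirectional fitting versus DMSO.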

[14] = ATG_M_19_TRANS: Attagene TRANS-FACTORIAL HepG2 Assay for M19 Transcription Factor (Internal Marker) (AID 2282974; active means hit-call score of the fitted dose curve at least 0.9, where 1 is the maximum); conditions: HepG2 Attagene TRANS-FACTORIAL M19 internal marker reporter
Procedure, shortened: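 Using RT-PCR and capillary electrophoresis, reporter mRNA from transiently transfected human HepG2 cells was quantified following 24 h exposure; activity was fitted in the positive direction against DMSO.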

[15] = target: Estrogen receptor (Homo sapiens) (UniProt P03372); experiment: ATG_ERa_TRANS: Attagene TRANS-FACTORIAL HepG2 Assay for human Estrogen Receptor alpha (ERa) (AID 2282970; active means hit-call score of the fitted dose curve at least 0.9, where 1 is the maximum); conditions: HepG2 Attagene TRANS ERa GAL4 reporter, mRNA
Procedure, shortened: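 Transactivation via ERa-Gal4 chimera in HepG2; 24 hour incubation; reporter mRNA detected by fluorescence RT-PCR and capillary electrophoresis.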

[16] = ATG_RORE_CIS: Attagene CIS-FACTORIAL HepG2 Assay for human RAR-related Orphan Receptor Element (RORE) (AID 2282959); conditions: HepG2 Attagene cis-factorial RORE reporter, mRNA; actives raise or lower the signal
Procedure, shortened: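 Transiently transfected HepG2 reporter cells were treated 24 h. Reporter transcripts were detected by RT-PCR and capillary electrophoresis, with bidirectional fitting against DMSO.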

[17] = target: Nuclear receptor subfamily 1 group I member 3 (Homo sapiens) (UniProt Q14994); experiment: ATG_CAR_TRANS: Attagene TRANS-FACTORIAL HepG2 Assay for human Constitutive Androstane Receptor (CAR) (AID 2282969; active means hit-call score of the fitted dose curve at least 0.9, where 1 is the maximum;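 further: activators raise reporter mRNA above DMSO so AC50 marks induction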); conditions: HepG2 Attagene TRANS-FACTORIAL CAR reporter
Procedure, shortened: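 Readout is reporter mRNA induction, quantified by fluorescent primer extension and capillary electrophoresis after RT-PCR. Cells were HepG2 transiently carrying chimeric NR-Gal4 constructs with GAL4-UAS reporters, treated for 24 h; activity scored upward from DMSO.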

[18] = target: Estrogen-related receptor gamma (Homo sapiens) (UniProt P62508); experiment: ATG_ERRg_TRANS: Attagene TRANS-FACTORIAL HepG2 Assay for human Estrogen-Related Receptor gamma (ERRg) (AID 2282977; active means hit-call score of the fitted dose curve at least 0.9, where 1 is the maximum;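 further: hits increase reporter signal over DMSO so potencies reflect activators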); conditions: HepG2 Attagene TRANS reporter, ERRg transactivation
Procedure, shortened: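 HepG2 cells transiently transfected with multiplexed GAL4-UAS reporter units and chimeric NR-Gal4 constructs were exposed to test chemicals for 24 h. Reporter mRNA was measured by RT-PCR, 6-FAM primer extension, HpaI digestion and capillary electrophoresis; gain-of-signal versus DMSO.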

[19] = ATG_GAL4_TRANS: Attagene TRANS-FACTORIAL HepG2 Assay for GAL4 (Internal Marker) (AID 2282976; active means hit-call score of the fitted dose curve at least 0.9, where 1 is the maximum); conditions: HepG2 Attagene TRANS GAL4 internal marker reporter
Procedure, shortened: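 Fluorescence from capillary electrophoresis of labelled RT-PCR products quantifies reporter mRNA induction after 24 h dosing of HepG2 cells carrying transfected GAL4-UAS reporter transcription units. Vehicle DMSO serves as baseline.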

Measured: AC50

Chain of X-box-binding protein 1 (Homo sapiens) (P17861 whole entry, looked up): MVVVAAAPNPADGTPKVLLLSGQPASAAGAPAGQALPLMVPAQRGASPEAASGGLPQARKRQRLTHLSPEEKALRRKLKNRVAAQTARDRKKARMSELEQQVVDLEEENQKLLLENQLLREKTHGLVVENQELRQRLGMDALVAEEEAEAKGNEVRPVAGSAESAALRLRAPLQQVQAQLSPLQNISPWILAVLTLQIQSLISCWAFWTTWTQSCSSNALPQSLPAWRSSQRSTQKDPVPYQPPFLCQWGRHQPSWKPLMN
Chain of Signal transducer and activator of transcription 3 (Homo sapiens) (P40763 whole entry, looked up): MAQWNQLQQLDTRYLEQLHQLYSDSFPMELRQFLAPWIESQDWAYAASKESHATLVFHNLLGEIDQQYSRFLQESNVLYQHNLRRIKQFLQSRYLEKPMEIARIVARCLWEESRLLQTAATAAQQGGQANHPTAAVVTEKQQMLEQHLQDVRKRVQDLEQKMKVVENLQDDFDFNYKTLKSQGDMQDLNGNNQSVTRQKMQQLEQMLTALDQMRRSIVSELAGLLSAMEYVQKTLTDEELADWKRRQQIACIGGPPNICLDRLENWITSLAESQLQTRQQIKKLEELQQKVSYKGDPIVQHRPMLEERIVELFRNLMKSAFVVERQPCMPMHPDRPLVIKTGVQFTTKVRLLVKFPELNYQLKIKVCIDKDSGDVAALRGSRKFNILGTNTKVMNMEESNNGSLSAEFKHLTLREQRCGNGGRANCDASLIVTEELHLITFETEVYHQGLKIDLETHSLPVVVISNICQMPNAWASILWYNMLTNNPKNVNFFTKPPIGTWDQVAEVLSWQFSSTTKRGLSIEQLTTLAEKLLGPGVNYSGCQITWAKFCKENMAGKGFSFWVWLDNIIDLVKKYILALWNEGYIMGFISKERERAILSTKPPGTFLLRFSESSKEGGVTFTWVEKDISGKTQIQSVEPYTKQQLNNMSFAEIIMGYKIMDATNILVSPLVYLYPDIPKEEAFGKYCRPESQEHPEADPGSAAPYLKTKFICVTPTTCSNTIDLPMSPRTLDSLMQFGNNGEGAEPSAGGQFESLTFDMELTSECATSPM
Chain of Paired box protein Pax-6 (Homo sapiens) (P26367 whole entry, looked up): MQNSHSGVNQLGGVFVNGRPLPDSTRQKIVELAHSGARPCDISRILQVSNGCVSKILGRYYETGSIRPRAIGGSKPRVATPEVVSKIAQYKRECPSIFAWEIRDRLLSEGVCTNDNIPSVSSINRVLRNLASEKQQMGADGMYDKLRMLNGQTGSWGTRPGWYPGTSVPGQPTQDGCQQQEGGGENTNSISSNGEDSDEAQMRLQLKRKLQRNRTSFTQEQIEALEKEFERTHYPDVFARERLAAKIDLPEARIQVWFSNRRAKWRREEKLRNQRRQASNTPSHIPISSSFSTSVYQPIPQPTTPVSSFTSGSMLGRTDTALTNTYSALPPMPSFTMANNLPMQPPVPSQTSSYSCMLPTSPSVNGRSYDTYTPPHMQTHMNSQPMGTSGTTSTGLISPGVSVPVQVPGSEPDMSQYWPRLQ
Chain of Nuclear receptor subfamily 1 group I member 3 (Homo sapiens) (Q14994 whole entry, looked up, the tested form may be a part): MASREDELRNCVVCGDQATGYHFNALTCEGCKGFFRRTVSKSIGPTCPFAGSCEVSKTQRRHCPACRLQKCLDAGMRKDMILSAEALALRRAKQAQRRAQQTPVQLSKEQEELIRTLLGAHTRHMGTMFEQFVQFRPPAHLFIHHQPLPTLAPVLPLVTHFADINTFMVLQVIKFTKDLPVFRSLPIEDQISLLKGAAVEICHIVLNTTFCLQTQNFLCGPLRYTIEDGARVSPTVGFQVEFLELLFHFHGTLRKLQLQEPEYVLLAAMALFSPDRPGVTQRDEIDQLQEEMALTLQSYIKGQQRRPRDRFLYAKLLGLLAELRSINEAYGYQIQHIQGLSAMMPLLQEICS
Chain of Estrogen receptor (Homo sapiens) (P03372 whole entry, looked up, the tested form may be a part): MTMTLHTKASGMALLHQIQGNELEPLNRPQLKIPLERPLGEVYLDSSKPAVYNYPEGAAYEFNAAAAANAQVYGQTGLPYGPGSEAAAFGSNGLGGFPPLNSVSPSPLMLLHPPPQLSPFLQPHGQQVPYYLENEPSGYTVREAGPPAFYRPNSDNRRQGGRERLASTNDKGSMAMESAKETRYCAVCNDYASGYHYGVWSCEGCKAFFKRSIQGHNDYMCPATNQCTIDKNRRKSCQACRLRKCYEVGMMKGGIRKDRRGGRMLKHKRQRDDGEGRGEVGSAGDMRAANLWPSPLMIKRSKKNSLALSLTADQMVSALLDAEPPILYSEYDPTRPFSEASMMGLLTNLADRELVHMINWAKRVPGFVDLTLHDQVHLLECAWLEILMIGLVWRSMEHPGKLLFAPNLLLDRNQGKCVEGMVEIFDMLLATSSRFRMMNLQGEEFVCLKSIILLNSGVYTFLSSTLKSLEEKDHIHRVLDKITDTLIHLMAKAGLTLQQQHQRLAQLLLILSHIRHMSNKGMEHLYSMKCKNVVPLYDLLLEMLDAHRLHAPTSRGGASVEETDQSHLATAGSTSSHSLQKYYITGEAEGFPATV
Chain of Transcription factor Sp1 (Homo sapiens) (P08047 whole entry, looked up, the tested form may be a part): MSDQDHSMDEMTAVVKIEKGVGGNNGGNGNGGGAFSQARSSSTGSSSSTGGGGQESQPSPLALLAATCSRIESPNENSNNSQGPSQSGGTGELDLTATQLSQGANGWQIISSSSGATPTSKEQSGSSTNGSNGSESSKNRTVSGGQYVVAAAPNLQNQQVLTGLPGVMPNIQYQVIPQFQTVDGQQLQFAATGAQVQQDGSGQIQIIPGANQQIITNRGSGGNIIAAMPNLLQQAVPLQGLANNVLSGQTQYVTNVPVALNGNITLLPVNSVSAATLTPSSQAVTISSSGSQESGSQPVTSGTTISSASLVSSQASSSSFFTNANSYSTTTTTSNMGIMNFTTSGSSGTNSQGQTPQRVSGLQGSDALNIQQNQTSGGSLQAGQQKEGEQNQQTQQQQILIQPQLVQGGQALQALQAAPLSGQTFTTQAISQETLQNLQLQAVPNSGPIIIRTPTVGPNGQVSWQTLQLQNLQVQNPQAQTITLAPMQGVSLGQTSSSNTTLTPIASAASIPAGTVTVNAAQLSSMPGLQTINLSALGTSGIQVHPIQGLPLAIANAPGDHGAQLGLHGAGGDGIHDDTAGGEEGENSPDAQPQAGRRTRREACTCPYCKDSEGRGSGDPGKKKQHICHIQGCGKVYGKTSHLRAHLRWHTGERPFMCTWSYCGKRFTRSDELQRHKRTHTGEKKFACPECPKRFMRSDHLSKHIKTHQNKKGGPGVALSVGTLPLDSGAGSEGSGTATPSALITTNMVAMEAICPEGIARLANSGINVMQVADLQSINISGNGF
Chain of Steroid hormone receptor ERR1 (Homo sapiens) (P11474 whole entry, looked up, the tested form may be a part): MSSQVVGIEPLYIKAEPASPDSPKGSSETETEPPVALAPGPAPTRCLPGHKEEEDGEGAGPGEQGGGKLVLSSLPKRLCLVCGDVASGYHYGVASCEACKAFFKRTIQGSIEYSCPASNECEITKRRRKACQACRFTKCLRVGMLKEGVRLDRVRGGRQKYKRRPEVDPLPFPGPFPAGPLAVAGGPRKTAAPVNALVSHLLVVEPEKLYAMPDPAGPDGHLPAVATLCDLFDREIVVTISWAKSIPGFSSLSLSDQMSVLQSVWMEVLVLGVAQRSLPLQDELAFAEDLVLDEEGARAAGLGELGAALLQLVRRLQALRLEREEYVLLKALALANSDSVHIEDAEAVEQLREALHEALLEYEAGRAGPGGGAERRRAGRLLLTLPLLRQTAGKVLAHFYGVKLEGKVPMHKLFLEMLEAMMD
Chain of Estrogen-related receptor gamma (Homo sapiens) (P62508 whole entry, looked up, the tested form may be a part): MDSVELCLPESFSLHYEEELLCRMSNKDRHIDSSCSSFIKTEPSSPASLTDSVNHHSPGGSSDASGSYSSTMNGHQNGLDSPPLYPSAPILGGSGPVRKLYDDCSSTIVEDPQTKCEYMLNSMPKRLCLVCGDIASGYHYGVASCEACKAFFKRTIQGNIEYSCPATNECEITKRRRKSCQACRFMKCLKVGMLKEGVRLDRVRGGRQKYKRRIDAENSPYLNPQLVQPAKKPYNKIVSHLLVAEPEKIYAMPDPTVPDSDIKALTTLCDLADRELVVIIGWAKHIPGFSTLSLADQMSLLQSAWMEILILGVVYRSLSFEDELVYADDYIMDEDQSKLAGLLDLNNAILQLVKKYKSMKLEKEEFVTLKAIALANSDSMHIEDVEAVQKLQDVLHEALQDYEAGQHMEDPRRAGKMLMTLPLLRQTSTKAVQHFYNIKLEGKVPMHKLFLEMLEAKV

CC(=O)[C@@]1(O)CC[C@H]2[C@@H]3C[C@H](C)C4=CC(=O)C=C[C@]4(C)[C@@]3(F)[C@@H](O)C[C@@]21C
inactive: [1] | [2] | [3] | [4] | [5] | [6] | [7] | [8] | [9] | [10] | [11] | [12] | [13] | [14]

CC(C)(c1cc(Br)c(OCCO)c(Br)c1)c1cc(Br)c(OCCO)c(Br)c1
inactive: [3] | [4] | [6] | [10] | [15] | [14]
active: [1] 17.4 µM | [2] 0.484 µM | [5] 18 µM | [7] 15.3 µM | [8] 7.14 µM | [9] 27 µM | [11] 1.22 µM | [13] 30.1 µM

CC(C)(C)C(=O)C=Cc1ccc(Cl)cc1
active: [1] 36.8 µM | [2] 5.18 µM | [3] 25.1 µM | [6] 164 µM | [7] 78.2 µM | [9] 100 µM | [11] 26.3 µM | [17] 24.8 µM | [15] 26.1 µM | [13] 66.4 µM
inactive: [16] | [5] | [10] | [12] | [14] | [18]

Nc1nc2ccccc2[nH]1
inactive: [1] | [2] | [3] | [4] | [5] | [7] | [8] | [9] | [11] | [17] | [15] | [13]

C=C[Si](C)(C)O[Si](C)(C)C=C
inactive: [1] | [3] | [4] | [5] | [6] | [7] | [8] | [9] | [10] | [11] | [13] | [14] | [19]
active: [2] 27.9 µM

CC1OC1C1CCC2(C)OC2C1 (stereo not given)
active: [2] 36.7 µM
inactive: [1] | [16] | [3] | [5] | [7] | [8] | [9] | [10] | [11] | [17] | [15] | [13] | [14] | [19]
